From the supplement of paper PMC6518042 come the findings set out here.

A number with no mark means an inactive call.

The subject of one assay is Pectobacterium parmentieri SCC3193. The assay is described as follows: DuctApe activity index (growth/respiration on compound as sole nutrient source, blank-subtracted) (activity index (0-3)); higher = stronger utilization of the compound, active = 3 or more. Conditions: nutrient role (plate category): nitrogen. The method, then:
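Biolog Phenotype Microarray plates PM1, PM2A (carbon), PM3 (nitrogen) and PM4 (phosphorus/sulfur) inoculated with P. parmentieri SCC3193 in M9-C minimal salts medium with Biolog dye A, and read in the OmniLog for 46 h. Each well was tested in triplicate and the experiment was run twice. DuctApe computed a blank-subtracted activity index (AV, 0-3) from the mean curves; growth is positive at AV >= 3 and negative at AV <= 2.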
Take `CCCCN` [N-Butylamine]: the DuctApe activity index is 0. On the same count and under the same terms, next, `NO` [Hydroxylamine]: 0; `Nc1ccn([C@@H]2O[C@H](CO)[C@@H](O)[C@H]2O)c(=O)n1` [Cytidine]: 3 (active); `O=c1[nH]c(=O)c2nc[nH]c2[nH]1` [Xanthine]: 3 (active).

Still in this assay, the particulars now being: nutrient role (plate category): phosphate & sulphur.
For the compound `Nc1ccn([C@@H]2O[C@H](CO)[C@@H](OP(=O)(O)O)[C@H]2O)c(=O)n1` [Cytidine 3`-Monophosphate], the DuctApe activity index was 2. Still for that read-out and setting: then `NCCS(=O)(=O)O` [Taurine], with 1; and `O=C(O)C(O)COP(=O)(O)O` [D-3-Phospho-Glyceric acid], with 2; and `OC[C@H]1O[C@@H](S)[C@H](O)[C@@H](O)[C@@H]1O` [1-Thio-b-D-Glucose], with 0. For `C[C@@H](OP(=O)(O)O)[C@H](N)C(=O)O` [O-Phospho-L-Threonine], the DuctApe activity index was 2.

Consider `CC(=O)N[C@@H](CS)C(=O)O` [N-Acetyl-L-Cysteine], for which the DuctApe activity index is 1.

In the case of `N[C@@H]1[C@@H](O)[C@H](O)[C@@H](COP(=O)(O)O)O[C@@H]1O` [D-Glucosamine-6-Phosphate], the DuctApe activity index is 2. Take `O=S(=O)(O)O` [Sulfate]: the DuctApe activity index was 1. On to `NC(N)=S` [Thiourea], for which the DuctApe activity index is 0. Still for that read-out and setting: next, `C[S+]([O-])CC[C@H](N)C(=O)O` (stereo partly drawn) [L-Methionine Sulfoxide]: 1; `Nc1ccc(S(=O)(=O)O)cc1` [p-Aminobenzene Sulfonic acid]: 0; `C[C@H](CCC(=O)NCCS(=O)(=O)O)[C@H]1CC[C@H]2[C@@H]3[C@H](O)C[C@@H]4C[C@H](O)CC[C@]4(C)[C@H]3C[C@H](O)[C@]12C` [Taurocholic acid]: 2. On the same count and under the same terms, next, `Cc1cn([C@H]2C[C@H](OP(=O)(O)O)[C@@H](CO)O2)c(=O)[nH]c1=O` [Thymidine 3`-Monophosphate]: 2.

For the compound `O=P(O)(O)CP(=O)(O)O` [Methylene Diphosphonic acid], the DuctApe activity index is 0. In the case of `N[C@@H](CCC(=O)N[C@@H](CS)C(=O)NCC(=O)O)C(=O)O` [Glutathione], the DuctApe activity index is 1. Regarding `O=c1ccn([C@@H]2O[C@H](CO)[C@@H](OP(=O)(O)O)[C@H]2O)c(=O)[nH]1` [Uridine 3`-Monophosphate], the DuctApe activity index is 2.
